The source of these data is PubChem BioAssay AID1466 (National Center for Advancing Translational Sciences (NCATS), 2008).

Out of some 200,000 compounds screened, about 10 (0.005%) were called active. Not shown: some 8% with an inconclusive outcome. Calls follow the shape of the dose curve; as a rule, active = well fitted inhibition curve with a large enough effect; inconclusive = small, poorly fitted or top-dose-only effect, or effect the other way, or another doubt; inactive = no such curve, though single readings can be large or run the other way. Shown is part of a subset that was picked to be rich in actives.
Potency is read from the fitted curve at half-maximal effect.

The target in the test is Lysosomal alpha-glucosidase (Homo sapiens) (UniProt P10253). The test can be described thus: qHTS Assay for Inhibitors of Human alpha-Glucosidase as a Potential Chaperone Treatment of Pompe Disease.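 As to activity change, negative = inhibition: plate controls were uninhibited enzyme wells for no effect and no-enzyme background for full effect.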 The conditions noted are these: purified human GAA, 4-MU-alpha-glucoside fluorescence; series mostly up to 76.9 µM; activity change, negative = inhibition: at the top concentration. An excerpt:
NIH Chemical Genomics Center [NCGC] NIH Molecular Libraries Probe Production centers Network [MLPCN] MLPCN Grant: 1R03MH084841-01 Assay Submitter (PI): Wei Zheng NCGC Assay Overview: Alpha-glucosidase is responsible for hydrolysis of terminal, non-reducing 1,4-linked alpha-D-glucose residues with release of alpha-D-glucose. It is a lysosomal hydrolase that is required for the degradation of a small percentage (1-3%) of cellular glycogen in human. Deficiency of this enzyme results in glycogen-storage disease type II (GSDII), also referred to as Pompe disease, an autosomal recessive disorder. Structurally normal glycogen is accumulated in lysosomes and cytoplasm in affected patients, primarily in muscle tissues. Excessive glycogen storage within lysosomes may interrupt normal functioning of other organelles and leads to cellular injury. In turn, this leads to enlargement and dysfunction of the entire organ involved (eg, cardiomyopathy and muscle weakness). It has reported that the improper folding and trafficking of alpha-glucosidase resulting from the genetic mutations may account for a significant number of Pompe patients. […] We optimized this alpha-glucosidase assay in 1536-well plate format for identifying the novel small molecule inhibitors with the structures other than the sugar analogs in order to develop the new pharmacological chaperones.
NCGC Assay Protocol Summary: This is a fluorogenic enzyme assay with 4-methylumbelliferyl-alpha-D-[…] as the substrate and human alpha-glucosidase as the enzyme preparation. Upon the hydrolysis of this fluorogenic substrate, the resulting product, 1. 4-methyllumbelliferone, can be excited at 365 nm and emits at 440 nm which can be detected by a standard fluorescence plate reader. Data were normalized to the controls for basal activity (without enzyme) and 100% activity (with enzyme). In the AC50 values were determined from concentration-response data modeled with the standard Hill equation. Assay buffer: 50 mM citric acid (titrated with potassium phosphate to pH 5.0), 0.005% Tween-20, pH 5.0. (pH 5.0 is an optimal condition for this enzyme assay) 1536-well assay protocol for the human alpha-glucosidase: (1) Add 2 ul/well of enzyme (4 nM final) (2) Add 23 nL compounds in DMSO solution. The final titration was 0.7 nM to 77 uM. (3) Add 1 ul of substrate (400 uM final) (4) Incubate at room temperature for 20 min. (5) Add 2 ul stop solution (1M NaOH and 1M Glycine mixture, pH 10) (6) Detect the assay plate in a ViewLux plate reader (PerkinElmer) with Ex=365 nm and Em=440nm. Keywords: Alpha-glucosidase, Pompe Disease, pharmacological chaperone, chaperone therapy, high throughput screening, alpha-glucosidase inhibitor, MLSMR, MLSCN, NIH Roadmap, qHTS and NCGC
For orientation: Quantitative high-throughput screening tests each substance at several concentrations.
Consider `Cc1cc(/C=C2/C(=O)NC(=O)N(Cc3ccco3)C2=O)c(C)n1-c1ccc(C(=O)O)cc1`, for which the Potency was 31.6 µM (active).

Take `CCN1CC2C3CCC(C)(O3)C2C1` (stereo not given): the “activity change, negative = inhibition” value was -14.9% (inactive). The same measure, in the same setting: for `Cc1c(C(=O)O)cccc1-n1c(C)cc(/C=C2\C(=O)NC(=O)N(c3ccc4c(c3)OCO4)C2=O)c1C` the value was 2.1% (inactive). On the same count and under the same terms, for `Cc1ccc(-n2c(C)cc(/C=C3\C(=O)NC(=O)N(C)C3=O)c2C)cc1C` the value was 2.84% (inactive); for `CCOP(=O)(OCC)C(NC(=O)c1ccc(OC)cc1)C(Cl)(Cl)Cl` (stereo not given), -14.7% (inactive).
